The panel holds about 83,000 compounds, 20% with a hit somewhere; the sample as a whole holds those more often.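 Single-concentration screen, 48 h exposure, 96-well plates. Endpoint: percent growth. Below 10 = active.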 Unmarked numbers belong to inactive results. The source made the active and inactive calls.
Tested on: HOP-62 NSCLC
Assay: NCI-60 one-dose screen, 48 h (100 = growth as untreated, 0 = no growth, -100 = all killed)
Conditions: 10 µM
Experimental: Growth inhibition of the HOP-62 human Non-Small Cell Lung tumor cell line is measured as a screen for anti-cancer activity. Cells are grown in 96 well plates and exposed to the test compound for 48 hours. Compounds are tested at a single concentration, which is 10^-5 M for most compounds. The reported endpoint is percent growth (GI% or GIPRCNT), where numbers from 0 - 100% represent growth inhibition, and numbers from -100% - 0 represent cell death. For example, a value of 40 represents 60% growth inhibition. A value of 0 means no net growth occurred over the course of the experiment. A value of -40 indicates 40% of cells at the beginning of the experiment died by the end of the experiment. A value of -100 means all cells are dead at the end of the experiment.
NCI-60 Human Tumor Cell Lines Screen was performed using the standard one-dose NCI protocol, which is described in more detail at https://dtp.cancer.gov/discovery_development/nci-60/default.htm.
Compounds with GIPRCNT values below 10 were considered active. Activity score was based on GIPRCNT using the following formula: […]
Score is 0 for GIPRCNT values of 100 or above, 50 for GIPRCNT values of 0, and 100 for GIPRCNT values of -100.

Structure (SMILES)	growth
COc1ccc2c(c1)C(=O)c1c-2c(OCCN(C)C)nc2cc(OC)c(OC)cc12	36.1%
Cc1ccc(NC(=O)Nc2c(Cl)cccc2Cl)cn1	107%
COc1ccc(-c2cc(/C=C/C(=O)c3cc(OC)c(OC)c(OC)c3)[nH]n2)cc1OC	-27% (active)
CCOC(=O)CNC(=O)CCCCSc1ncnc2nc[nH]c12	96.2%
CCOC(=O)N1C/C(=C/c2ccc(Cl)cc2)C(=O)/C(=C/c2ccc(Cl)cc2)C1	64.7%
COc1ccc(-c2nc3ccccn3c2-c2nnc(-c3cc(OC)c(OC)c(OC)c3)o2)cc1	37.1%
N#Cc1ncc(-c2cc(F)c(F)c(F)c2)c(NC2CCCCCC2)n1	100%
C[C@]12CC[C@@H]3c4ccc(O)cc4C[C@@H](O)[C@H]3[C@@H]1CC[C@@H]2O	108%
COc1ccc(Nc2ncnc3c2c(SC)nn3-c2ccccc2)cc1	96.7%
CCN(CC)CCSCCN(CC)CC	108%
CC[C@H]1CCC/C=C/[C@@H]2C[C@H](O)C[C@H]2[C@H](O)/C=C/C(=O)O1	25.2%
CCN(CC)CCOc1nc2cc(OC)c(OC)cc2c2c1-c1ccc(OC)cc1C2=O	60.9%
CN(C)c1ccc(N=C2C=CC(=O)c3ccccc32)cc1	82.5%
CCCCCC(=O)c1ccc(OCCCN2CCN(C(=O)OCC)CC2)cc1	108%
COc1cccc(C(=O)Nc2ccc(CN3CCc4nc5cc(OC)c(OC)cc5cc43)cc2)c1	81%
CCCC#CCN(CC)CC	117%
CC12O[C@H](C[C@@H](O)[C@H]1O)n1c3ccccc3c3c4c(c5c6ccccc6n2c5c31)C(=O)N(CCCN)C4=O	25.3%
C(CCCC1=NCCO1)CCCC1=NCCO1	107%
CN(C)CCN1C(=O)c2cccc3c(-c4ccc5ncn(C6CCCCC6)c5c4)ccc(c23)C1=O	23.4%
C#Cc1ccc(-n2c(/C=C/c3ccc4ccccc4n3)nc3ncccc3c2=O)cc1	-34% (active)

Structure (SMILES)	growth
COc1ccccc1CNCCN1C(=O)c2ccc3c4c(ccc(c24)C1=O)C(=O)N(CCNCc1ccccc1OC)C3=O	-79.8% (active)
Nc1ccn(C2CC(O)C(CO)O2)c(=O)n1 (stereo not given)	98.8%
CCc1ccc2c(c1)N(CCO)C1=C(C(=O)OC1)C2c1ccccc1 (stereo not given)	81.6%
CC/C(=C(/c1ccc(OCCN(C)C)cc1)c1ccc(OC(=O)CCCCCCCCC(=O)c2c(C)[nH]c(/C=C3\N=C(c4ccc[nH]4)C=C3OC)c2C)cc1)c1ccccc1	75.9%
O=C(O)CCCCSc1ncnc2nc[nH]c12	96.7%
CCOC(=O)N1C=CC2C=CC1C1C=CC=CC2N1C(=O)OCC (stereo not given)	106%
CC(=O)N1C/C(=C/c2ccc(Cl)cc2)C(=O)/C(=C/c2ccc(Cl)cc2)C1	-29.7% (active)
COc1ccc(-c2nn(-c3cccc(NC(=O)Nc4ccccc4)c3)cc2-c2ccncc2)cc1Cl	46%
CC1(C)Cc2c(sc3ncn4nc(-c5ccc(O)cc5)nc4c23)CO1	79.2%
Clc1ccc(Sc2nc(NC3CC3)nc(Sc3ccc(Cl)cc3)n2)cc1	102%
CN(C)CCS(=O)(=O)CCN(C)C	108%
O=C(/C=C/c1cc2ccccc2[nH]c1=O)c1ccc2c(c1)OCO2	98%
CCCCCCN1CCN(Cc2ccc(N(CC)CC)cc2)C(=O)C1=O	33.3%
COc1cc(Nc2ccnc(NCCNc3ccnc4cc(Cl)ccc34)n2)cc(OC)c1	79.2%
O=C1/C(=C\c2ccccc2)CN(C(=O)c2ccccc2F)C/C1=C\c1ccccc1	17.9%
Clc1nc(Cl)c2c(ncn2C/C=C\Cn2cnc3c(Cl)nc(Cl)nc32)n1	11.2%
CC(C)(Cl)CCC1=C(Cl)C(=O)c2ccccc2C1=O	59%
CCCCN(CCCC)c1cc(C(=O)CCCCCN)c2ccccc2n1	110%
Nc1ccc2c(c1)Cc1cc(N)c(Br)cc1-2	93.4%
O=C(/C(=C/c1ccccc1)CN1CCCCC1)c1ccccc1	-26.5% (active)
